PHOSPHO1 inh: PubChem AID 1565; Phosphoethanolamine/phosphocholine phosphatase (Homo sapiens), Q8TCT1; recombinant PHOSPHO1, absorbance phosphatase assay; inhibition, % at 13.3 µM; 1.1% of 290,000 active; in the data active = inhibition above about 60%
Cl transport mod: KCC2 cotransporter modulators, thallium flux, primary screen, cell-based, HEK293 KCC2, FluoZin-2 fluorescence, MLSMR | Solute carrier family 12 member 5 (Homo sapiens), Q9H2X9 | KCC2 cells, thallium flux FluoZin-2 fluorescence | B-score of Tl+ flux slope (higher = more flux/activation; lower = inhibition) at 10 µM | 2.2% of 190,000 active | AID 1456, 2008;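 active = thallium flux slope and its plate-corrected score both differing from the plate sample mean at a set confidence after two filtering rounds, in either direction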;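 also: slope of fluorescence scaled to starting intensity during 10 to 20 s after thallium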
Target sequence (Q9H2X9 whole entry, looked up): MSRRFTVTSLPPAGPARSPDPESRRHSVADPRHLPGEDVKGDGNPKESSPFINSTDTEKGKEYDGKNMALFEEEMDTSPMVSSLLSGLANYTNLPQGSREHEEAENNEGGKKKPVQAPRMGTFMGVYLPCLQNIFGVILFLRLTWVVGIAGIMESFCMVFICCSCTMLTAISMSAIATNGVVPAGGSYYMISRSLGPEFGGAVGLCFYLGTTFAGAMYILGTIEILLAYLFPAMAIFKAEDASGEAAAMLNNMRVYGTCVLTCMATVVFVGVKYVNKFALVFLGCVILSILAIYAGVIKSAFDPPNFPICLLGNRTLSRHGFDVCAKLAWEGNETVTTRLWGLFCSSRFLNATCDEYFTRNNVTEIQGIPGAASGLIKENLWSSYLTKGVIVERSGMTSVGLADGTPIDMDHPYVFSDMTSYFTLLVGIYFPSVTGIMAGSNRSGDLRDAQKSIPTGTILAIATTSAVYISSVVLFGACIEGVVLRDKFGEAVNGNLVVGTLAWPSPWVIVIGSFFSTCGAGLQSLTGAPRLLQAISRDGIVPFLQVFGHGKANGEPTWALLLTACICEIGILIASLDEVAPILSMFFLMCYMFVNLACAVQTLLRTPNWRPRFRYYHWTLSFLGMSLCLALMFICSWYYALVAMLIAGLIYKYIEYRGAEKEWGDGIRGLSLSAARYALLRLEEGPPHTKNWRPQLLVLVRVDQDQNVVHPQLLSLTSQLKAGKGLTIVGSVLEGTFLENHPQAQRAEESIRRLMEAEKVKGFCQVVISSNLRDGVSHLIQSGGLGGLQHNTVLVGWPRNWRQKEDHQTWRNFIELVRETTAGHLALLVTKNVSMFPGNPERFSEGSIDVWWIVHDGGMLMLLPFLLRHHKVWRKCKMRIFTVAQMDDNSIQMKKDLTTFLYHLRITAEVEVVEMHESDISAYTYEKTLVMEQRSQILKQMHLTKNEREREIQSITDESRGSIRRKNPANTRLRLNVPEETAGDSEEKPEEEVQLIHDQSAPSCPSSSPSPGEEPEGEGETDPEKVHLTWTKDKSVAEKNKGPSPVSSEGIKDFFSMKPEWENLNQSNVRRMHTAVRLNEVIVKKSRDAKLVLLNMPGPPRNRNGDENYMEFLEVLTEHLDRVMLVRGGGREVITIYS
Efflux pump mplx: inhibitors of Candida efflux pumps in yeast, primary screen, S. cerevisiae, Nile Red, multiplex | S. cerevisiae Candida pump triplex | inhibition, % at 10 µM | 0.44% of 330,000 active | AID 485275, 2010;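 active = plate passing quality check with inhibition over a set limit, or well fluorescence over plate mean plus 4 SD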;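 also: Nile Red retained in pooled yeast measured as flow cytometry median fluorescence; 0% = buffer negative control and 100% = Enniatin B positive control; higher means more Nile Red kept so more efflux inhibition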
Calb FLC: C. albicans growth inhibition with fluconazole, primary screen, CaCi-2 strain, Alamar Blue fluorescence. C. albicans CaCi-2 (fluconazole-resistant clinical isolate) + fluconazole, 48 h. growth inhibition, % (no concentration beside the values). 0.57% of 300,000 active;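 active = growth inhibition above about 58% in most replicates, limit read from the data, passing the limit was not always enough; inconclusive = exactly half the replicates above a set limit; inactive = most replicates below a set limit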;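 also: all wells also contain fluconazole at 8 µg/ml as a sub-toxic cotreatment; 0% = median of DMSO wells and 100% = median of geldanamycin control wells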
Cardio protect: cardioprotection against H2O2-induced cell death, primary screen, uHTS, H9c2 cells, ATPLite luminescence; H9c2 cardiomyocytes, H2O2 injury protection, 2 h; protection from H2O2 cell death, % at 20 µM; AID 588492, 2011; 0.63% of 360,000 active;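 active = compounds giving at least 50% protection of heart cells from peroxide-induced death in the single-dose screen, raw or plate-pattern-corrected value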;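 also: 0% = DMSO wells with peroxide and 100% = DMSO wells without peroxide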
KCC2 sec1: KCC2 modulators in sodium-free buffer, confirmation, cell-based, HEK293 KCC2, thallium flux, secondary assay. shares compounds with Cl transport mod. FluoZin2 fluorescence; stronger effect = higher value. normalised thallium flux (F/F0 slope) at 10 µM. 15% of 3,700 active;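 active = thallium flux slope above the same plate's solvent-only control mean plus 3 SD; inconclusive = the two replicate wells disagree; inactive = no significant difference from solvent-only control wells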
KCC2 bumet counter: thallium flux persisting under bumetanide in KCC2 cells, confirmation, counter-screen for KCC2 modulator project, cell-based, HEK293 KCC2, FluoZin2, secondary assay 3. 49% of 3,700 active. HEK293-KCC2 + bumetanide/ouabain; stronger effect = higher value. AID 1714, 2009. shares compounds with Cl transport mod. normalized thallium flux at 10 µM;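 active = thallium entry rate above the same plate's blocked-transporter control wells by more than 3 SD; inconclusive = the two repeat wells disagree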;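 also: raw slope of fluorescence over initial fluorescence between 10 and 20 s after thallium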
KCC2 sec2: KCC2 modulators without ouabain present, confirmation, cell-based, HEK293 KCC2, thallium flux, FluoZin2, secondary assay 2; shares compounds with Cl transport mod; thallium flux FluoZin2 fluorescence; actives lie on both sides; F/F0 rise rate, 10–20 s post-thallium; normalized thallium flux at 10 µM; 23% of 3,700 active;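 active = thallium flux slope more than 3 SD above or below the plate's solvent-only control mean, mostly below; inconclusive = the two repeat wells disagreed; inactive = no significant shift from solvent-only controls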;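 also: raw slope with 0.1% DMSO as baseline and bumetanide as block control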
HEK counter1: thallium flux modulation in parental HEK cells, confirmation, counter-screen for KCC2 modulator project, cell-based, counterscreen 1. thallium flux rate (normalised fluorescence) at 10 µM. shares compounds with Cl transport mod. 46% of 3,700 active. HEK293 parental cells, thallium flux FluoZin2, ouabain; baseline-ratio fluorescence slope, 10–20 s after thallium;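 active = thallium flux rate significantly above the same plate's solvent-only control wells, beyond their mean plus 3 SD; inconclusive = the two replicate wells gave conflicting results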
KCC2 retest ouab: KCC2 inhibitors and activators, ouabain retest, confirmation, HEK-KCC2 cells. AID 1717, 2009. shares compounds with Cl transport mod. HEK293-KCC2, thallium flux FluoZin2 fluorescence; bidirectional: low = inhibitor, high = activator. 48% of 3,700 active. raw Tl+ flux slope (below DMSO = inhibition, above = activation) at 10 µM;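 active = thallium flux slope beyond 3 SD from same-plate DMSO control mean in most replicates, usually higher, sometimes lower; inconclusive = repeat tests gave conflicting results; inactive = no significant difference from controls in most replicates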;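 also: slope of initial-normalized fluorescence between seconds 10 and 20 after thallium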
HEK293 Tl flux2: native HEK Tl+ uptake effects, second counter-screen – HEK cells, counterscreen 2, counter-screen for KCC2 modulator project, confirmation; shares compounds with Cl transport mod; 33% of 3,700 active; thallium flux slope at 10 µM; HEK293 parental, thallium flux FluoZin-2 fluorescence slope;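 active = thallium flux slope above the same plate's solvent-control mean plus 3 SD in both duplicate wells; inconclusive = duplicate wells that disagreed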;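 also: run without ouabain in cells lacking the KCC2 cotransporter; slope of fluorescence scaled to its starting value between 10 and 20 s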
Numbers without * were called inactive; ? = inconclusive; . = no result shown. Most compounds without a hit are left out; they make up all but 3.3% or so of the library.

SMILES	PHOSPHO1 inh	Cl transport mod	Efflux pump mplx	Calb FLC	Cardio protect	KCC2 sec1	KCC2 bumet counter	KCC2 sec2	HEK counter1	KCC2 retest ouab	HEK293 Tl flux2
O=C1CN(c2ccccc2)C(=S)N1C(=O)c1ccc(Br)cc1	8	.	0	-2	-8	.	.	.	.	.	.
COc1ccc(CCNC(=O)C2CCN(S(=O)(=O)c3ccc(C)cc3)CC2)cc1	19	.	0	-2	-5	.	.	.	.	.	.
Cc1cccc(CCNC(=O)C2CCC(=O)N(Cc3ccccc3F)C2)n1 (centres undefined)	25	.	0	3	3	.	.	.	.	.	.
CCN(C(=O)c1ccco1)c1nc(-c2ccc(OC)cc2)cs1	17	.	0	-1	-4	.	.	.	.	.	.
Cc1ccc(S(=O)(=O)Nc2nc3ccccc3s2)cc1	-2	-0.081	0	41	-3	.	.	.	.	.	.
Cc1ccc(/C(O)=C2/C(=O)C(=O)N(CCN3CCOCC3)C2c2ccccn2)cc1 (centres undefined)	-8	2.7*	0	-14	1	0.0079	?	0.033	?	0.026	0.01
S=c1[nH]nc(CNc2cccc(Cl)c2)o1	-51	-5.2*	0	-4	0	0.0069	?	0.025*	0.0077	0.014*	0.01
CN(C)CCCNC(=S)/N=c1\sccn1Cc1ccccc1Cl	28	.	0	8	-1	.	.	.	.	.	.
CC1CCC/C(=N\NC(=S)NCc2ccccc2)C1 (centres undefined)	85*	8.1*	0	-3	2	0.017	0.01*	0.027	?	0.017	0.012
Cc1cc(C)n(-c2nc3sc4c(c3c(=O)[nH]2)CCCC4)n1	7	42*	0	-25	.	0.0083	0.1*	0.098*	0.1*	0.089*	0.069*
CC(CCc1ccccc1)NC(=O)C(Cc1ccccc1)NS(=O)(=O)c1cccs1 (centres undefined)	11	-3.6*	0	15	6	0.0061	0.0038	?	?	0.015*	0.0094
CC(Oc1ccc(Cl)cc1)C(=O)NCC1CCCO1 (centres undefined)	-2	.	0	6	0	.	.	.	.	.	.
O=C(COc1ccc(Cl)cc1Cl)NNC(=S)NCc1ccco1	-7	3.7	0	25	-15	.	.	.	.	.	.
CCOc1ccc(NC(=O)/C(C=Nc2ccccc2)=C(\C)O)cc1	28	.	0	-1	-1	.	.	.	.	.	.
Cc1ccc(S(=O)(=O)N2C[C@@H](C)[C@]3(C2)[C@H](O)[C@H](OC(=O)NC2CC2)C[C@H]2C(=O)N(c4ccccc4)C(=O)[C@H]23)cc1	.	.	.	.	-5	.	.	.	.	.	.
O=C(NNC(=S)NCc1ccccc1)c1ccc(Br)cc1	37	.	0	-12	-5	.	.	.	.	.	.
Cn1c(=O)cc(SCC(=O)N2CCN(c3ccccn3)CC2)c2ccccc21	14	-3.5*	0	1	32	0.0076	0.0067	0.031	0.0069	0.018*	0.0098
Oc1[nH]c2ccccc2c1/C=N/c1nccs1	-7	15*	0	-5	-1	0.013*	0.023*	0.035	?	?	?
O=C(CCc1nnc(-c2ccccc2)o1)c1ccc(Cl)cc1	8	-0.84	0	12	-12	.	.	.	.	.	.
Cc1cnc(NC(=O)c2cccs2)s1	46	.	0	-1	-14	.	.	.	.	.	.
CCOC(=O)c1c(S(=O)(=O)NCC(=O)NCc2ccc(C)cc2)c(C)n(C)c1C	24	.	0	2	-3	.	.	.	.	.	.
CCCCc1c(C)nc2cc(-c3ccco3)[nH]n2c1=O	29	4.5*	0	-2	-5	0.0073	0.014*	0.032	0.013*	?	0.015*
COc1cc(-c2nnc(CSc3nnc(Nc4ccc(C(C)C)cc4)s3)o2)cc(OC)c1OC	2	-4*	0	3	3	0.0067	0.0049	0.025*	0.0077	0.016*	0.011
COc1cc(C(=S)N2CCOCC2)ccc1OC(=O)Cc1ccc(F)cc1	-8	-4.8*	0	2	3	0.0089	0.0057	0.028*	0.0074	0.015*	0.011
Cc1cc([N+](=O)[O-])cc(/C=N/n2c(C)nc3ccccc3c2=O)c1O	20	-3.3*	0	-2	31	0.0072	?	0.029	0.0078	?	0.011
SMILES	PHOSPHO1 inh	Cl transport mod	Efflux pump mplx	Calb FLC	Cardio protect	KCC2 sec1	KCC2 bumet counter	KCC2 sec2	HEK counter1	KCC2 retest ouab	HEK293 Tl flux2
COc1ccc(S(=O)(=O)NCCOc2ccccc2)cc1-n1cnnn1	11	-3.8*	0	0	-5	0.0078	?	0.025*	0.0072	0.017*	0.0097
Oc1cc2ccccc2cc1-c1n[nH]c(=S)n1Cc1ccco1	18	8.9*	0	50	-4	0.0092	0.023*	0.03	0.013*	?	0.0098
c1ccc2ncc(-n3cnnn3)cc2c1	14	3*	0	-24	0	0.01	0.0066	0.036	0.0083	0.022	0.01
CCCCOc1ccc(C(=O)NCC(=O)NCCCn2nc(C)cc2C)cc1	.	.	0	.	3	.	.	.	.	.	.
O=C(CCN1C(=O)c2ccccc2S1(=O)=O)Nc1ccc(C(=O)O)cc1	18	.	0	2	-2	.	.	.	.	.	.
COC(=O)CNc1n[nH]c(=S)[nH]c1=O	24	0.095	0	1	13	.	.	.	.	.	.
S=C(NCCc1ccccc1)N/N=C/c1c(Cl)cccc1Cl	1	7.9*	0	2	-12	?	0.019*	?	0.015*	0.032*	0.017*
C/C(=N\Nc1nccnc1Cl)c1ccc(O)c(C)c1	14	.	1	4	-1	.	.	.	.	.	.
